Experiments:
Assay in all cases: DAPPL (digital affinity profiling via proximity ligation, sequencing); 10 mM Tris-HCl pH 7.5, 50 mM NaCl, 1 mM DTT, 4% glycerol, room temperature, 30 min; GST-TFs on glutathione beads, 16-mer random dsDNA library, 0.1% formaldehyde crosslink after washing; high values mean tight binding
FEV = biological target: T1, FEV (Homo sapiens, UniProt Q99581 1-238); conditions: protein: recombinant; tags: N-terminal GST; dsDNA, one strand shown
T1 sequence: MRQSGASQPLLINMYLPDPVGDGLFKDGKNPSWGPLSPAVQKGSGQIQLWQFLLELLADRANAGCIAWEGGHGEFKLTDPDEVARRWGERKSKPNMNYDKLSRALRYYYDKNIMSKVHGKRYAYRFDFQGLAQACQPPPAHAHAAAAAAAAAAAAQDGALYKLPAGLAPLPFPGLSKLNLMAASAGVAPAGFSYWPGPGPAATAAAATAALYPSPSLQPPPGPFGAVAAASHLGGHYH
How it was run: (§1)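 Sequencing on an Illumina NextSeq500 followed washing, crosslinking with 0.1% formaldehyde, proximity ligation (BsaI/T4 ligase, 1 h, 37 °C) and PCR amplification of pools that had been incubated for 30 min at room temperature with 200 nmole of a random double-stranded 16-mer DNA library in Tris/NaCl/DTT/glycerol buffer. Each pool held DNA-barcoded human transcription factors, expressed in yeast as GST fusions and captured on glutathione beads, plus a tag-only sample. Binding signal is a hexamer's read frequency for a factor divided by its frequency in the tag-only sample.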

ETV5 = ETV5 (Homo sapiens, UniProt P41161 1-510); conditions: protein: recombinant; tags: N-terminal GST; dsDNA, one strand shown
How it was run: as §1

HSF1 = HSF1 (Homo sapiens, UniProt Q00613 1-529); conditions: protein: recombinant; tags: N-terminal GST; chain copies: 3; dsDNA, one strand shown
How it was run: as §1

SPIC = biological target: T2, SPIC (Homo sapiens, UniProt Q8N5J4 1-248); conditions: protein: recombinant; tags: N-terminal GST; dsDNA, one strand shown
T2 sequence: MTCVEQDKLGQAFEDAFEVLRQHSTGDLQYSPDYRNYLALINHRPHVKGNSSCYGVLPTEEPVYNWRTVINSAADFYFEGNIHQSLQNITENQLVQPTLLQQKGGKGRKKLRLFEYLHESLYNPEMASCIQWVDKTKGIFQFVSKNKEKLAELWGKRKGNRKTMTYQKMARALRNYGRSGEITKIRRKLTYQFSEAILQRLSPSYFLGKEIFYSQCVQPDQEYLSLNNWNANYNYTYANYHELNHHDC
How it was run: as §1

ELF4 = ELF4 (Homo sapiens, UniProt Q99607 1-663); conditions: protein: recombinant; tags: N-terminal GST; dsDNA, one strand shown
How it was run: as §1

ELK4 = biological target: T3, ELK4 (Homo sapiens, UniProt P28324-2 1-405); conditions: protein: recombinant; tags: N-terminal GST; dsDNA, one strand shown
T3 sequence: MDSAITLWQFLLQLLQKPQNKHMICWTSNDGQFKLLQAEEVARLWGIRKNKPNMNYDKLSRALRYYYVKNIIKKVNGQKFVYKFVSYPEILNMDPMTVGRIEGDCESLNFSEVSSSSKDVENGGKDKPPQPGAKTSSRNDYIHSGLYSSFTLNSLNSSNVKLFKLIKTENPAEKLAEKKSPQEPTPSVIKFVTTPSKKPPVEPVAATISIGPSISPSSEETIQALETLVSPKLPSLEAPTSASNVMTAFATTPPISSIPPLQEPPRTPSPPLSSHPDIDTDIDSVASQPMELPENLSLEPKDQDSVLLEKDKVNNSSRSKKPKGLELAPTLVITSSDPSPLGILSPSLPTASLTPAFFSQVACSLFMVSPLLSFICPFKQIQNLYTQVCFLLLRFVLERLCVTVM
How it was run: as §1

ETV2 = biological target: T4, ETV2 (Homo sapiens, UniProt O00321 1-342); conditions: protein: recombinant; tags: N-terminal GST; dsDNA, one strand shown
T4 sequence: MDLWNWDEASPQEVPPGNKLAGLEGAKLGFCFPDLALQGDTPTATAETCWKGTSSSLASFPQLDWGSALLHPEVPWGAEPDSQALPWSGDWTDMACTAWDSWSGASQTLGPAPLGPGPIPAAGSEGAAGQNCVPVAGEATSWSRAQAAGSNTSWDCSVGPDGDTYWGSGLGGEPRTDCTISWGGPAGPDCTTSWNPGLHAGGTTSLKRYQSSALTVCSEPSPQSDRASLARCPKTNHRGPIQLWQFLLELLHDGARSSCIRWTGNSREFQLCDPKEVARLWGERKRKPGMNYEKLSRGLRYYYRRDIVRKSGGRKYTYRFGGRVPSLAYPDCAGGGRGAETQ
How it was run: as §1

ELF3 = biological target: T5, ELF3 (Homo sapiens, UniProt P78545 1-371); conditions: protein: recombinant; tags: N-terminal GST; dsDNA, one strand shown
T5 sequence: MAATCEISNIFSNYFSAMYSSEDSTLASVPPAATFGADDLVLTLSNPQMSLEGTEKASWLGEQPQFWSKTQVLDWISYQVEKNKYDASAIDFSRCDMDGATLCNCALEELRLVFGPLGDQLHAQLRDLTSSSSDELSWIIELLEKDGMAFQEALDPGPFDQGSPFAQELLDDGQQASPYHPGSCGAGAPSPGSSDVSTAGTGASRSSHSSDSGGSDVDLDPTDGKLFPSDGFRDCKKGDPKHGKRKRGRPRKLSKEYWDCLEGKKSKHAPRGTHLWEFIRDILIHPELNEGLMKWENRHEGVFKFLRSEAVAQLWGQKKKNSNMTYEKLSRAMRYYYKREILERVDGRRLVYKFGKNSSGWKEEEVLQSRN
How it was run: as §1

CRX = CRX (Homo sapiens, UniProt O43186 1-299); conditions: protein: recombinant; tags: N-terminal GST; dsDNA, one strand shown
How it was run: as §1

ETV1 = ETV1 (Homo sapiens, UniProt P50549 1-477); conditions: protein: recombinant; tags: N-terminal GST; dsDNA, one strand shown
How it was run: as §1

ERF = biological target: T6, ERF (Homo sapiens, UniProt P50548 1-548); conditions: protein: recombinant; tags: N-terminal GST; dsDNA, one strand shown
T6 sequence: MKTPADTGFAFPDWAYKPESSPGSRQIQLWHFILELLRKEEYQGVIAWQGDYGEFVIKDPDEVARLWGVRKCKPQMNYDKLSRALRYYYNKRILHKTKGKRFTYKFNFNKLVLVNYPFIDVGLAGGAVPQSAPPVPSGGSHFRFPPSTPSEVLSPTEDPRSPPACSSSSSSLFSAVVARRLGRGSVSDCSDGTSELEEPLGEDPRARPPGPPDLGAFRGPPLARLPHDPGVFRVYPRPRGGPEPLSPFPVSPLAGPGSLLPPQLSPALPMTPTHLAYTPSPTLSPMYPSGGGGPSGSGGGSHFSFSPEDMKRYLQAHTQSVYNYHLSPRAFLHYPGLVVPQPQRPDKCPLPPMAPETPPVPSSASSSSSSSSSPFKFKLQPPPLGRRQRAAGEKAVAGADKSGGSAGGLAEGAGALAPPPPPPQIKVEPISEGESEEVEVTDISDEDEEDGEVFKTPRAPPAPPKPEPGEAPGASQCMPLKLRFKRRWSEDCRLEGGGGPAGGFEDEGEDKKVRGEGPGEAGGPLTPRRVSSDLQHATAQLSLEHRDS
How it was run: as §1

ETV3L = biological target: T7, ETV3L (Homo sapiens, UniProt Q6ZN32 1-361); conditions: protein: recombinant; tags: N-terminal GST; dsDNA, one strand shown
T7 sequence: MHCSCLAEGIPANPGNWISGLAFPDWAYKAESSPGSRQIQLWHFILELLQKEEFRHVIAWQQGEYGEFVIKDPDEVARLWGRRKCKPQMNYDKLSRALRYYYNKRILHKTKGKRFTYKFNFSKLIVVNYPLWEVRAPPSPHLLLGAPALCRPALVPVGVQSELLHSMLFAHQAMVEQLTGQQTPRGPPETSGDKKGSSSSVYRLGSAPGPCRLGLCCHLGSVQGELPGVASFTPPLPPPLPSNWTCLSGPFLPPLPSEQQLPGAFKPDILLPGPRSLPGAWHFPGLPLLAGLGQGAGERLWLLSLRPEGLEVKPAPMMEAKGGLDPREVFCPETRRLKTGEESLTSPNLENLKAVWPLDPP
How it was run: as §1

ETS2 = biological target: T8, ETS2 (Homo sapiens, UniProt P15036 1-469); conditions: protein: recombinant; tags: N-terminal GST; dsDNA, one strand shown
T8 sequence: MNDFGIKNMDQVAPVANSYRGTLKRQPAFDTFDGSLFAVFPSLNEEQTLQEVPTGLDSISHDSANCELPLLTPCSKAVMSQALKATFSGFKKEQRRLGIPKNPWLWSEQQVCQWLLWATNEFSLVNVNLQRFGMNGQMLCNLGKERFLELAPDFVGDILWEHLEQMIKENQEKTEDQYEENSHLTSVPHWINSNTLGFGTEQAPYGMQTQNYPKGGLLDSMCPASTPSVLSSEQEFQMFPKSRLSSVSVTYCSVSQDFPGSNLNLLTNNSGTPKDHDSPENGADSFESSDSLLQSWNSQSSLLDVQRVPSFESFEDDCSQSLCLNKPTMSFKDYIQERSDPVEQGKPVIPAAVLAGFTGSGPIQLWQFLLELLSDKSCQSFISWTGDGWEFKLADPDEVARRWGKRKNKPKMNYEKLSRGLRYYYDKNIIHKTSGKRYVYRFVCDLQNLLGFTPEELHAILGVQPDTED
How it was run: as §1

SPDEF = biological target: T9, SPDEF (Homo sapiens, UniProt O95238 1-335); conditions: protein: recombinant; tags: N-terminal GST; dsDNA, one strand shown
T9 sequence: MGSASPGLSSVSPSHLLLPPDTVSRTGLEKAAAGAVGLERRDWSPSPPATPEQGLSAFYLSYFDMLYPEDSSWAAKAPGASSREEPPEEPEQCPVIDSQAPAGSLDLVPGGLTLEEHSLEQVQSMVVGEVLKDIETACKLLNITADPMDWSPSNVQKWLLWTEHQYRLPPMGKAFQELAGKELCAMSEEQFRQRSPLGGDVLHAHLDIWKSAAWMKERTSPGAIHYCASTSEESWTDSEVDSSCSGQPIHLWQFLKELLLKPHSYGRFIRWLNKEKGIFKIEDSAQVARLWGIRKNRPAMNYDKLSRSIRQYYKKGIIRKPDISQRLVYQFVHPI
How it was run: as §1

ETV7 = biological target: T10, ETV7 (Homo sapiens, UniProt Q9Y603 1-341); conditions: protein: recombinant; tags: N-terminal GST; dsDNA, one strand shown
T10 sequence: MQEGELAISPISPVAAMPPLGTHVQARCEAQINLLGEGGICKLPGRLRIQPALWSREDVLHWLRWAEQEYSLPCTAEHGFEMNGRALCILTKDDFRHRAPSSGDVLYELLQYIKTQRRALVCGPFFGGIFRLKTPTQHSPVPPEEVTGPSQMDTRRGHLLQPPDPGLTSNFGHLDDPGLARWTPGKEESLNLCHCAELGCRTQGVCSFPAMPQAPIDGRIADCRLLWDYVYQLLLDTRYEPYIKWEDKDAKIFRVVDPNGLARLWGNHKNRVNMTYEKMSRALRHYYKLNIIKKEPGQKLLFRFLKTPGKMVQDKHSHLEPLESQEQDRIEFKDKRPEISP
How it was run: as §1

ELF5 = biological target: T11, ELF5 (Homo sapiens, UniProt Q9UKW6-2 1-255); conditions: protein: recombinant; tags: N-terminal GST; dsDNA, one strand shown
T11 sequence: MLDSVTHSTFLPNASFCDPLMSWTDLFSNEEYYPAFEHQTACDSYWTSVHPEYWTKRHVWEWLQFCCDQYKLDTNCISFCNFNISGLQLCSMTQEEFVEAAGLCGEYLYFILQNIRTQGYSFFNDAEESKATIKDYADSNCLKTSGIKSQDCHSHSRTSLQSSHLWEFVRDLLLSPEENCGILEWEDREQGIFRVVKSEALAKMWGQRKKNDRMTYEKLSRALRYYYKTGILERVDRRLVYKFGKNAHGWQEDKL
How it was run: as §1

ETV3 = biological target: T12, ETV3 (Homo sapiens, UniProt P41162-2 1-143); conditions: protein: recombinant; tags: N-terminal GST; dsDNA, one strand shown
T12 sequence: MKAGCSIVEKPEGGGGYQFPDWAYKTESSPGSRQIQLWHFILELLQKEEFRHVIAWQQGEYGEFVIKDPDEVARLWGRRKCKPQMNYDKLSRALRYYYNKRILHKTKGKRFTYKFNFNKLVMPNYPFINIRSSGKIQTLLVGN
How it was run: as §1

ETV6 = ETV6 (Homo sapiens, UniProt P41212 1-452); conditions: protein: recombinant; tags: N-terminal GST; dsDNA, one strand shown
How it was run: as §1

Chain of ETV1 (P50549 whole entry): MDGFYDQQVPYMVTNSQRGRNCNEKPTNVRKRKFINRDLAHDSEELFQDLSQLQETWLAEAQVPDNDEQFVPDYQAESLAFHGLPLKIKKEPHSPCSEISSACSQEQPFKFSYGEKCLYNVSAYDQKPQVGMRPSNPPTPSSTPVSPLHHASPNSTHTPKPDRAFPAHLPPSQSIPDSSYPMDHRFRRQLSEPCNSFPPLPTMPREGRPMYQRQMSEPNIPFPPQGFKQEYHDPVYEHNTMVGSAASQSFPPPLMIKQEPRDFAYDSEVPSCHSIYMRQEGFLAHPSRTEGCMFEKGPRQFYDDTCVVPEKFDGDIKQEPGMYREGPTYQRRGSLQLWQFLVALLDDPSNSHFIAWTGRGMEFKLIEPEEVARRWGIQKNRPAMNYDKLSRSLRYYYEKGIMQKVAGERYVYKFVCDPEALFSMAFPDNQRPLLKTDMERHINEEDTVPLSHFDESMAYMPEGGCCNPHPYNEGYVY
Chain of ELF4 (Q99607 whole entry): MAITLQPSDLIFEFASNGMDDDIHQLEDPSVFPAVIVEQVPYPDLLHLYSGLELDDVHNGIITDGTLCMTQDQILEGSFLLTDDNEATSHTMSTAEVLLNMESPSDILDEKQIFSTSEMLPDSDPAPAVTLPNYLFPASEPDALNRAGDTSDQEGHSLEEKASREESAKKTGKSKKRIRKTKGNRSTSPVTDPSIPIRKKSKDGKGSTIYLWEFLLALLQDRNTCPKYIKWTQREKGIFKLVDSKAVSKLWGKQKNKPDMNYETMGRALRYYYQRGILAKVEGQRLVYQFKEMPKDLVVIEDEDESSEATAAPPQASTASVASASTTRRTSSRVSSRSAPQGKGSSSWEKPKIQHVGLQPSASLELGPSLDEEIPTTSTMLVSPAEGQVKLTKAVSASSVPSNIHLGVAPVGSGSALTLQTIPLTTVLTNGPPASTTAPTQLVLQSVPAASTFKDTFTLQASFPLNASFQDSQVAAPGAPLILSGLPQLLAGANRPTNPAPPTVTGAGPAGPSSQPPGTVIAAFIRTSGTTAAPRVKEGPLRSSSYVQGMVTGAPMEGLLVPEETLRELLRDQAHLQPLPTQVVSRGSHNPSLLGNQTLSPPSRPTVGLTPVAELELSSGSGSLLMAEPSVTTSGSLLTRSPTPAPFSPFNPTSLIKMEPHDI
Chain of HSF1 (Q00613 whole entry): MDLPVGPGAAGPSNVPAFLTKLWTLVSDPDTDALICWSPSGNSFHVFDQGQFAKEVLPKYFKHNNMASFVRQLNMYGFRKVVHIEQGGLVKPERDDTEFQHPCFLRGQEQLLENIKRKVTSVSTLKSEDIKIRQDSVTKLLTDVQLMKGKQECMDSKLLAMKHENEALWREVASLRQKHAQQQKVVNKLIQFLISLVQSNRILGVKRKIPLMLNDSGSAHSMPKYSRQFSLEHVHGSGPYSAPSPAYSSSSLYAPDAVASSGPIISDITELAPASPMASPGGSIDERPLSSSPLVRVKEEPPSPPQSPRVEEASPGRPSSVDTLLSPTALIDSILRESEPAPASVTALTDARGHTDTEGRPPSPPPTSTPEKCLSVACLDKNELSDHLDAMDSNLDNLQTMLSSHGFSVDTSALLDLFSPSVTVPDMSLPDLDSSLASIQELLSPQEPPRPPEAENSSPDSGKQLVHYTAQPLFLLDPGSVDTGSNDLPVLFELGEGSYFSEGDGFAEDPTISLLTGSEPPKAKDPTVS
Chain of ETV6 (P41212 whole entry): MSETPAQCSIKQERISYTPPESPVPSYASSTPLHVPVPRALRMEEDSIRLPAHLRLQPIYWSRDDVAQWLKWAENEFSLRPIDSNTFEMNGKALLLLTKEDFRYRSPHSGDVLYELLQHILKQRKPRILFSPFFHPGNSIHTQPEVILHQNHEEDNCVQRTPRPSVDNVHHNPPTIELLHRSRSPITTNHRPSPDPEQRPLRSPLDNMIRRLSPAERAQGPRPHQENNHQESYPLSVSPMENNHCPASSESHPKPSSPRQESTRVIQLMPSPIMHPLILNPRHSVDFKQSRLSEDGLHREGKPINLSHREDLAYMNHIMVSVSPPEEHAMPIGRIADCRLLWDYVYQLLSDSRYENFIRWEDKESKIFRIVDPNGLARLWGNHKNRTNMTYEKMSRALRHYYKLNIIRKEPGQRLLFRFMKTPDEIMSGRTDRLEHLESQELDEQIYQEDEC
Chain of ETV5 (P41161 whole entry): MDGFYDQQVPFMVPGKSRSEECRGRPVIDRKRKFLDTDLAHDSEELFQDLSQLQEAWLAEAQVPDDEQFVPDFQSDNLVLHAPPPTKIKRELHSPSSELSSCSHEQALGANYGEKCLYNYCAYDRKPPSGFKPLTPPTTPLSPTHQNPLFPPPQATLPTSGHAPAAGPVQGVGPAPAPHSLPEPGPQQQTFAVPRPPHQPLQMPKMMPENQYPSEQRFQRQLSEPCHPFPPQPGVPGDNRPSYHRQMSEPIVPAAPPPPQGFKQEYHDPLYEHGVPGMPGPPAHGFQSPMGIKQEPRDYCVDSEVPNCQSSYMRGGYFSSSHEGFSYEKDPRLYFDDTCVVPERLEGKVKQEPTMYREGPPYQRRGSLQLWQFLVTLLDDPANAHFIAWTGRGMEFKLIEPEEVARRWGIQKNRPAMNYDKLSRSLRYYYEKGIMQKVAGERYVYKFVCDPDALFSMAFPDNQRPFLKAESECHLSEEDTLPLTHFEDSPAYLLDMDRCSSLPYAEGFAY
Chain of CRX (O43186 whole entry): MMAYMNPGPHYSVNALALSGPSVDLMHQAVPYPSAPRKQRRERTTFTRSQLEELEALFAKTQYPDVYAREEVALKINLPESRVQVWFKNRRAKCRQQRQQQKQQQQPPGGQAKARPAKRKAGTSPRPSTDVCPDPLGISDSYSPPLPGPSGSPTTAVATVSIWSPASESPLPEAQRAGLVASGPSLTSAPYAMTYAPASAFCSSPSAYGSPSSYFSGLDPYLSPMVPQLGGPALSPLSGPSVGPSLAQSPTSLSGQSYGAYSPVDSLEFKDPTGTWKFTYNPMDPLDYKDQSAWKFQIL

## TCCCTG
FEV
  binding signal: 1.28 fold enrichment (6-mer frequency, TF over GST control)
ETV5
  binding signal: 1.35 fold enrichment (6-mer frequency, TF over GST control)
HSF1
  binding signal: 1.24 fold enrichment (6-mer frequency, TF over GST control)
SPIC
  binding signal: 1.38 fold enrichment (6-mer frequency, TF over GST control)
ELF4
  binding signal: 1.31 fold enrichment (6-mer frequency, TF over GST control)
ELK4
  binding signal: 1.19 fold enrichment (6-mer frequency, TF over GST control)
ETV2
  binding signal: 1.38 fold enrichment (6-mer frequency, TF over GST control)
ELF3
  binding signal: 1.2 fold enrichment (6-mer frequency, TF over GST control)
CRX
  binding signal: 1.3 fold enrichment (6-mer frequency, TF over GST control)
ETV1
  binding signal: 1.35 fold enrichment (6-mer frequency, TF over GST control)
ERF
  binding signal: 1.29 fold enrichment (6-mer frequency, TF over GST control)
ETV3L
  binding signal: 1.28 fold enrichment (6-mer frequency, TF over GST control)
ETS2
  binding signal: 1.21 fold enrichment (6-mer frequency, TF over GST control)
SPDEF
  binding signal: 1.19 fold enrichment (6-mer frequency, TF over GST control)
ETV7
  binding signal: 1.23 fold enrichment (6-mer frequency, TF over GST control)
ELF5
  binding signal: 1.38 fold enrichment (6-mer frequency, TF over GST control)
ETV3
  binding signal: 1.26 fold enrichment (6-mer frequency, TF over GST control)
ETV6
  binding signal: 1.31 fold enrichment (6-mer frequency, TF over GST control)
